Source: the supplement of paper PMC10849652
Of roughly 7,900 targets only a part is listed; those with a hit were picked by preference. About 0.6% of all pairs of compound and target were hits.

Columns and labels:
Test in all cases: log2 fold change, soluble protein after heating vs DMSO (PISA); higher = thermal stabilisation; K562 cells, 10 uM, 30 min; active = over 0.2 and 3.5 SD of the protein, either way, in both replicates (recomputed)
[1] = compound: COC1=CC=C(C=C1)CN2C=CC3=C2C=C(C=C3)C(=O)NO
How it was run: (§1)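 K562 cells at 2×10^6 cells/mL were exposed to 10 μM compound for 30 min, then aliquots were heated for 3 min across 48°C-58°C, pooled, and extracted in PBS containing 0.5% NP-40 at 4°C. The supernatant after 21,000xg for 90 min was taken as soluble protein and measured by TMTpro 16plex LC-MS/MS with channel sums equalised. Thermal stability is reported relative to control samples, with values from duplicates. Fold changes are given on a log2 scale.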

filanesib = compound: CON(C)C(=O)N1N=C(c2cc(F)ccc2F)S[C@@]1(CCCN)c1ccccc1 [filanesib]
How it was run: as §1

zotarolimus = compound: CO[C@H]1C[C@@H]2CC[C@@H](C)[C@@](O)(O2)C(=O)C(=O)N2CCCC[C@H]2C(=O)O[C@H]([C@H](C)C[C@@H]2CC[C@H](n3cnnn3)[C@H](OC)C2)CC(=O)[C@H](C)/C=C(\C)[C@@H](O)[C@@H](OC)C(=O)[C@H](C)C[C@H](C)/C=C/C=C/C=C/1C [zotarolimus]
How it was run: as §1

idasanutlin = compound: COc1cc(C(=O)O)ccc1NC(=O)[C@@H]1N[C@@H](CC(C)(C)C)[C@](C#N)(c2ccc(Cl)cc2F)[C@H]1c1cccc(Cl)c1F [idasanutlin]
How it was run: as §1

alisertib = compound: COc1cc(Nc2ncc3c(n2)-c2ccc(Cl)cc2C(c2c(F)cccc2OC)=NC3)ccc1C(=O)O [alisertib]
How it was run: as §1

[2] = compound: COc1cc2nc(-c3cc(F)ccc3O)nc(N[C@@H]3CNC[C@H]3C(C)(C)O)c2cc1OC
How it was run: as §1

gefitinib = compound: COc1cc2ncnc(Nc3ccc(F)c(Cl)c3)c2cc1OCCCN1CCOCC1 [gefitinib]
How it was run: as §1

[3] = compound: COc1cccc2cc(-c3nc([C@H]4CC[C@H](C(=O)O)CC4)n4ncnc(N)c34)[nH]c12
How it was run: as §1

lapatinib = compound: CS(=O)(=O)CCNCc1ccc(-c2ccc3ncnc(Nc4ccc(OCc5cccc(F)c5)c(Cl)c4)c3c2)o1 [lapatinib]
How it was run: as §1

pictilisib = compound: CS(=O)(=O)N1CCN(Cc2cc3nc(-c4cccc5[nH]ncc45)nc(N4CCOCC4)c3s2)CC1 [pictilisib]
How it was run: as §1

[4] = compound: CS(=O)(=O)c1ccc(-c2cnc(N)c(C(=O)Nc3ccccc3)n2)cc1
How it was run: as §1

crizotinib = compound: C[C@@H](Oc1cc(-c2cnn(C3CCNCC3)c2)cnc1N)c1c(Cl)ccc(F)c1Cl [crizotinib]
How it was run: as §1

[5] = compound: C[C@@H]1COCCN1C2=NC(=NC(=C2)C3(CC3)S(=O)(=O)C)C4=C5C=CNC5=CC=C4
How it was run: as §1

[6] = compound: C[C@H](C1=CC=C(C=C1)C(=O)NC2=C3C=CNC3=NC=C2)N
How it was run: as §1

duvelisib = compound: C[C@H](Nc1ncnc2nc[nH]c12)c1cc2cccc(Cl)c2c(=O)n1-c1ccccc1 [duvelisib]
How it was run: as §1

gandotinib = compound: Cc1cc(Nc2cc(CN3CCOCC3)c3nc(C)c(Cc4ccc(Cl)cc4F)n3n2)n[nH]1 [gandotinib]
How it was run: as §1

tozasertib = compound: Cc1cc(Nc2cc(N3CCN(C)CC3)nc(Sc3ccc(NC(=O)C4CC4)cc3)n2)n[nH]1 [tozasertib]
How it was run: as §1

[7] = compound: Cc1cc(SCc2sc(-c3ccc(C(F)(F)F)cc3)nc2C)ccc1OCC(=O)O
How it was run: as §1

doramapimod = compound: Cc1ccc(-n2nc(C(C)(C)C)cc2NC(=O)Nc2ccc(OCCN3CCOCC3)c3ccccc23)cc1 [doramapimod]
How it was run: as §1

ispinesib = compound: Cc1ccc(C(=O)N(CCCN)[C@@H](c2nc3cc(Cl)ccc3c(=O)n2Cc2ccccc2)C(C)C)cc1 [ispinesib]
How it was run: as §1

Measured: log2 fold change

TOP2A isoform 4 (UniProt P11388)
inactive: [1] 0.052 | filanesib 0.486 | zotarolimus 0.079 | idasanutlin 0.24 | alisertib -0.144 | [2] -0.029 | gefitinib -0.042 | [3] -0.4 | lapatinib 0.13 | pictilisib -0.071 | [4] -0.071 | crizotinib -0.157 | [5] -0.337 | [6] 0.559 | duvelisib -0.185 | gandotinib 0.158 | tozasertib -0.025 | [7] 0.015 | doramapimod 0.362 | ispinesib -0.376

XPO6 (UniProt Q96QU8)
inactive: [1] -0.453 | filanesib -0.074 | zotarolimus 0.047 | idasanutlin -0.079 | alisertib 0.171 | [2] 0.064 | gefitinib -0.029 | [3] -0.052 | lapatinib -0.055 | pictilisib -0.025 | [4] -0.033 | crizotinib 0.177 | [5] -0.277 | [6] 0.031 | duvelisib -0.001 | gandotinib 0.104 | tozasertib -0.011 | [7] 0.027 | doramapimod 0.179 | ispinesib 0

UBE2E3 (UniProt Q969T4)
Sequence of UniProt Q969T4 (Q969T4 whole entry, looked up): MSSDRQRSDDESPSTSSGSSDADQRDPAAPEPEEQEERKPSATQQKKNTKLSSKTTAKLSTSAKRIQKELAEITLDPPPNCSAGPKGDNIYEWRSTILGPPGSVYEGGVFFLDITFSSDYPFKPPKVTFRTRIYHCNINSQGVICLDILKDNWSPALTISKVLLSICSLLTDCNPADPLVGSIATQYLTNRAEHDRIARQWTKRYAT
inactive: [1] -0.077 | filanesib -0.046 | zotarolimus -0.013 | idasanutlin -0.075 | alisertib -0.045 | [2] 0.108 | gefitinib -0.076 | [3] 0.022 | lapatinib -0.021 | pictilisib 0.089 | [4] 0.008 | crizotinib 0 | [5] 0.219 | [6] 0.008 | duvelisib 0.025 | gandotinib -0.052 | tozasertib 0.061 | [7] 0.034 | doramapimod 0.03 | ispinesib -0.005

TMEM208 (UniProt Q9BTX3)
Sequence of UniProt Q9BTX3 (Q9BTX3 whole entry, looked up): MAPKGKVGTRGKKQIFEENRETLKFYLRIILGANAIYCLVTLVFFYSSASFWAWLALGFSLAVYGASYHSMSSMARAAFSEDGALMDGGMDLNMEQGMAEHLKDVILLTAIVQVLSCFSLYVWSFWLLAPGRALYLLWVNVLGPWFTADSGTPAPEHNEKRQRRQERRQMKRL
inactive: [1] -0.131 | filanesib -0.254 | zotarolimus -0.111 | idasanutlin -0.137 | alisertib 0.109 | [2] 0.019 | gefitinib -0.055 | [3] -0.146 | lapatinib -0.151 | pictilisib -0.17 | [4] -0.09 | crizotinib -0.119 | [5] 0.134 | [6] -0.004 | duvelisib -0.039 | gandotinib 0.086 | tozasertib -0.035 | [7] 0.076 | doramapimod 0.019 | ispinesib -0.243

WDR7 (UniProt Q9Y4E6)
Sequence of UniProt Q9Y4E6 (Q9Y4E6 whole entry, looked up): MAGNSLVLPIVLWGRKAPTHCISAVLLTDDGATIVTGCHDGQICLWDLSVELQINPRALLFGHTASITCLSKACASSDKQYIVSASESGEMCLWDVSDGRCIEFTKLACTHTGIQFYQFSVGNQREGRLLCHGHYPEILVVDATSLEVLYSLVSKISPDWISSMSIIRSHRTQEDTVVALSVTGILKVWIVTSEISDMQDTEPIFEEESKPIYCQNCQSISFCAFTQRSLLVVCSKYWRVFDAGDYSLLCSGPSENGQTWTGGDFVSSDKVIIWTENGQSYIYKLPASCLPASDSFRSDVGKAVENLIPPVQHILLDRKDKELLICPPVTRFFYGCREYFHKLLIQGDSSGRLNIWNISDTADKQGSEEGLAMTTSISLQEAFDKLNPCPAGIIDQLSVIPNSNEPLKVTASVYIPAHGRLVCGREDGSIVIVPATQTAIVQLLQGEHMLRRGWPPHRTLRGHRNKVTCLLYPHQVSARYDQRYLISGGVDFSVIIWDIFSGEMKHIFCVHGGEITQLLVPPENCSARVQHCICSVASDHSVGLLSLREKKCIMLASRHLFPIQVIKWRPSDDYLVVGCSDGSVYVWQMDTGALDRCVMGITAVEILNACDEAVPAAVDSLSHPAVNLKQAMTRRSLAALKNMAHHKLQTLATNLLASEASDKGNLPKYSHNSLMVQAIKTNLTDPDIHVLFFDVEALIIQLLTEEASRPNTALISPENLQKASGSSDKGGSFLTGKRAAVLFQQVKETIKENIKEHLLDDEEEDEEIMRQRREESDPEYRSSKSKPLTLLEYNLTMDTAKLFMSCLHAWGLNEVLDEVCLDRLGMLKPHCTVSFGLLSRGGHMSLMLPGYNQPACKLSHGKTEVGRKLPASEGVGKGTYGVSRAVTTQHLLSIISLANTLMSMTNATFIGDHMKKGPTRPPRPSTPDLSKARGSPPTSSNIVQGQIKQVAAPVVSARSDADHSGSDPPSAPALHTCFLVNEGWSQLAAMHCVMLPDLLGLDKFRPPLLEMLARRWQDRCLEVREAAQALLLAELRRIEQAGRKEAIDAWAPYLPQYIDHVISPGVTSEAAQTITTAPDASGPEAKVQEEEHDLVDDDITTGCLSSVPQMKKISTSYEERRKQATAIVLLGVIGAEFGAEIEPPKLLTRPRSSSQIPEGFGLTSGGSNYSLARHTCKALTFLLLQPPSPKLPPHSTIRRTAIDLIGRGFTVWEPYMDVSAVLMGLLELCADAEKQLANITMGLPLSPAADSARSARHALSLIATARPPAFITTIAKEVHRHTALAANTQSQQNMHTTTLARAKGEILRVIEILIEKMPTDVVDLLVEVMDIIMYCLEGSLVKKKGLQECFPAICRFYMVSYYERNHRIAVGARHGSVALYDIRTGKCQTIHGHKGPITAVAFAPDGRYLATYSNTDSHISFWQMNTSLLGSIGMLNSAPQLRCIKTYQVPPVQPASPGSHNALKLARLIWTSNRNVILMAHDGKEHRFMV
inactive: [1] -0.04 | filanesib 0.084 | zotarolimus 0.045 | idasanutlin -0.016 | alisertib -0.076 | [2] -0.102 | gefitinib -0.027 | [3] -0.074 | lapatinib 0.003 | pictilisib -0.097 | [4] 0.025 | crizotinib 0.024 | [5] -0.029 | [6] -0.096 | duvelisib 0.042 | gandotinib -0.009 | tozasertib -0.003 | [7] 0.08 | doramapimod 0.065 | ispinesib -0.075

TRAPPC13 isoform 5 (UniProt A5PLN9)
Sequence of UniProt A5PLN9 (A5PLN9 whole entry, looked up): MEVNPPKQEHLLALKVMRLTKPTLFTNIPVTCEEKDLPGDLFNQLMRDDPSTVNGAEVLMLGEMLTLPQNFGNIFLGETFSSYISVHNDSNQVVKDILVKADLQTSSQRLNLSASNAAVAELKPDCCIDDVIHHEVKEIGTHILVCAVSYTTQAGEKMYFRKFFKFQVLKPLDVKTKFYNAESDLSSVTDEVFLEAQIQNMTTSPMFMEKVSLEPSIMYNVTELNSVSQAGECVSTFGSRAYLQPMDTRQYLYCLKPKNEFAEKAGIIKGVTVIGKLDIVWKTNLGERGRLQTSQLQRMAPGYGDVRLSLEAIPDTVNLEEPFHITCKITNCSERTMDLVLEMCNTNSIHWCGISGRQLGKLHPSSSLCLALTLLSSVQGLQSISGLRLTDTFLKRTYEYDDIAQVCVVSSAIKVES
inactive: [1] 0.094 | filanesib 0.052 | zotarolimus 0.045 | idasanutlin -0.016 | alisertib -0.123 | [2] 0.009 | gefitinib 0.005 | [3] -0.046 | lapatinib 0.116 | pictilisib 0.015 | [4] -0.037 | crizotinib -0.054 | [5] 0.067 | [6] 0.009 | duvelisib 0.02 | gandotinib -0.007 | tozasertib -0.028 | [7] 0.087 | doramapimod 0.047 | ispinesib 0.032

WDCP (UniProt Q9H6R7)
Sequence of UniProt Q9H6R7 (Q9H6R7 whole entry, looked up): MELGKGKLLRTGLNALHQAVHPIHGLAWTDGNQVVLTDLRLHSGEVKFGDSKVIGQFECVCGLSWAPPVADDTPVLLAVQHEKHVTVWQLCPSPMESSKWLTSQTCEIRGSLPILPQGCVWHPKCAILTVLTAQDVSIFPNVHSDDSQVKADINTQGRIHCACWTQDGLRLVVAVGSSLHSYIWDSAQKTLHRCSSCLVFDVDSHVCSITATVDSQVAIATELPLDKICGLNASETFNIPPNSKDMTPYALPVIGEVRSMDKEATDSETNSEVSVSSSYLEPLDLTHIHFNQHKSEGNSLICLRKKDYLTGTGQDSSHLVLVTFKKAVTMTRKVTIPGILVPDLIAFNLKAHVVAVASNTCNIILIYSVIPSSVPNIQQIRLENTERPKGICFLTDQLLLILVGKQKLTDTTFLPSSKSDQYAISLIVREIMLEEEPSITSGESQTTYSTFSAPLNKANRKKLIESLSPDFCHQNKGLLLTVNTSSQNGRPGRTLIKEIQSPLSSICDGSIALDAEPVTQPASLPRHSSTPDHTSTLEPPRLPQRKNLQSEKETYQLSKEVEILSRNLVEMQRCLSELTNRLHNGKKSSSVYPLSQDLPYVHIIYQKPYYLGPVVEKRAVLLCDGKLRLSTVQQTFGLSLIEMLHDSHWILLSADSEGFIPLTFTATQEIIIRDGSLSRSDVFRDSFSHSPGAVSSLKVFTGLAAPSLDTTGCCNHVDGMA
inactive: [1] -0.028 | filanesib -0.029 | zotarolimus 0.094 | idasanutlin -0.049 | alisertib -0.074 | [2] 0.072 | gefitinib -0.061 | [3] -0.049 | lapatinib -0.037 | pictilisib 0.126 | [4] -0.018 | crizotinib 0.079 | [5] -0.046 | [6] -0.024 | duvelisib -0.007 | gandotinib 0.047 | tozasertib 0.094 | [7] 0.084 | doramapimod 0.005 | ispinesib 0.032

XRCC6 (UniProt P12956)
inactive: [1] 0.006 | filanesib -0.021 | zotarolimus 0.058 | idasanutlin -0.059 | alisertib -0.014 | [2] -0.097 | gefitinib -0.01 | [3] -0.008 | lapatinib 0.013 | pictilisib -0.024 | [4] 0.013 | crizotinib -0.064 | [5] 0.088 | [6] -0.042 | duvelisib 0.016 | gandotinib -0.149 | tozasertib 0.075 | [7] 0.091 | doramapimod -0.05 | ispinesib -0.039

VPS35L (UniProt Q7Z3J2)
inactive: [1] 0.028 | filanesib 0.049 | zotarolimus -0.016 | idasanutlin -0.118 | alisertib 0.041 | [2] 0.058 | gefitinib 0.059 | [3] -0.032 | lapatinib -0.05 | pictilisib 0.061 | [4] 0.054 | crizotinib -0.128 | [5] -0.043 | [6] 0.186 | duvelisib 0.033 | gandotinib 0 | tozasertib 0.026 | [7] 0.023 | doramapimod 0.02 | ispinesib -0.11

XPNPEP3 (UniProt Q9NQH7)
Sequence of UniProt Q9NQH7 (Q9NQH7 whole entry, looked up): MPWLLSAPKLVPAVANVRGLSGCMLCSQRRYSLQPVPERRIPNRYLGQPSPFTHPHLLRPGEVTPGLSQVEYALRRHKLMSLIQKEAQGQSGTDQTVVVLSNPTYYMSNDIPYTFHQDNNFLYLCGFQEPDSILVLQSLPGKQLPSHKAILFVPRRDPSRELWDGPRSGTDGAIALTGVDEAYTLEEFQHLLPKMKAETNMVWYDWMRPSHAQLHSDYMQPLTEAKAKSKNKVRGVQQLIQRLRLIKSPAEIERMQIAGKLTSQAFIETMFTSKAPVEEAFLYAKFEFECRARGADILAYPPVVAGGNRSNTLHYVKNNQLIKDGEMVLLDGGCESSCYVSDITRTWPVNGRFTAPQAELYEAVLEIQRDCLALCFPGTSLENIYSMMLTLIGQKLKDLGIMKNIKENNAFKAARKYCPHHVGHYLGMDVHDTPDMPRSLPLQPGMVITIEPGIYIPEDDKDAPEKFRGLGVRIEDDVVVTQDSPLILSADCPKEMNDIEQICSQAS
inactive: [1] -0.12 | filanesib -0.082 | zotarolimus -0.021 | idasanutlin -0.032 | alisertib -0.011 | [2] 0.027 | gefitinib -0.002 | [3] 0.078 | lapatinib -0.024 | pictilisib 0.027 | [4] 0.06 | crizotinib -0.013 | [5] 0.011 | [6] -0.001 | duvelisib 0.059 | gandotinib -0.033 | tozasertib -0.034 | [7] 0.034 | doramapimod 0.065 | ispinesib -0.046

TMEM120A (UniProt Q9BXJ8)
Sequence of UniProt Q9BXJ8 (Q9BXJ8 whole entry, looked up): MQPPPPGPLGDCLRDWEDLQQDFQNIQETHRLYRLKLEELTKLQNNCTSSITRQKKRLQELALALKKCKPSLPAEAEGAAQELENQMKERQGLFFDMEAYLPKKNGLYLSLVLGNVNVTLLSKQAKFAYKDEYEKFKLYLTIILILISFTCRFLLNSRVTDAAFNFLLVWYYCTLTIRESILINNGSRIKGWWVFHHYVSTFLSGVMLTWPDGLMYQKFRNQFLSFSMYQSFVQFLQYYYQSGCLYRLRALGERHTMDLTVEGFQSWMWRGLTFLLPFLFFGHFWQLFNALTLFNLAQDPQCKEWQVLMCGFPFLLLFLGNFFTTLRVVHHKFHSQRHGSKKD
inactive: [1] -0.2 | filanesib -0.049 | zotarolimus 0.038 | idasanutlin -0.217 | alisertib -0.08 | [2] -0.08 | gefitinib 0.113 | [3] -0.02 | lapatinib 0.06 | pictilisib -0.094 | [4] -0.137 | crizotinib 0.096 | [5] 0.175 | [6] -0.11 | duvelisib -0.009 | gandotinib -0.125 | tozasertib -0.01 | [7] -0.055 | doramapimod -0.077 | ispinesib 0.033

VPS41 (UniProt P49754)
inactive: [1] 0.004 | filanesib -0.085 | zotarolimus 0.015 | idasanutlin -0.068 | alisertib 0.038 | [2] -0.032 | gefitinib -0.002 | [3] -0.063 | lapatinib 0.008 | pictilisib -0.028 | [4] 0.003 | crizotinib -0.213 | [5] -0.009 | [6] 0.03 | duvelisib 0.008 | gandotinib -0.117 | tozasertib 0.01 | [7] 0.046 | doramapimod 0.034 | ispinesib -0.138

VPS8 (UniProt Q8N3P4)
inactive: [1] 0.092 | filanesib 0.001 | zotarolimus 0.043 | idasanutlin -0.03 | alisertib 0.133 | [2] 0.01 | gefitinib 0.076 | [3] -0.025 | lapatinib 0.046 | pictilisib 0.055 | [4] 0.024 | crizotinib -0.12 | [5] 0.016 | [6] 0.127 | duvelisib 0.038 | gandotinib -0.097 | tozasertib 0.065 | [7] 0.083 | doramapimod 0 | ispinesib -0.154

USP7 (UniProt Q93009)
inactive: [1] 0.034 | filanesib -0.14 | zotarolimus -0.007 | idasanutlin -0.053 | alisertib 0.144 | [2] 0.039 | gefitinib 0.04 | [3] 0.019 | lapatinib -0.029 | pictilisib 0.002 | [4] 0.008 | crizotinib -0.311 | [5] 0.147 | [6] 0.07 | duvelisib 0.046 | gandotinib -0.157 | tozasertib -0.077 | [7] 0.146 | doramapimod -0.039 | ispinesib -0.175

TMEM223 (UniProt A0PJW6)
Sequence of UniProt A0PJW6 (A0PJW6 whole entry, looked up): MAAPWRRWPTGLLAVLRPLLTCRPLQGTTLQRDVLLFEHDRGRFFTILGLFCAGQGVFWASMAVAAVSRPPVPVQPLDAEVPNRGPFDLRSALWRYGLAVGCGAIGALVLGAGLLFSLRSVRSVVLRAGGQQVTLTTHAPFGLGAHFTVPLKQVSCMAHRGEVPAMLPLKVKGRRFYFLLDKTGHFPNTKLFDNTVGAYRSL
active: ispinesib -0.254
inactive: [1] -0.042 | filanesib -0.109 | zotarolimus 0.083 | idasanutlin -0.112 | alisertib -0.046 | [2] -0.147 | gefitinib -0.028 | [3] 0.038 | lapatinib 0.018 | pictilisib -0.007 | [4] -0.008 | crizotinib -0.045 | [5] 0.038 | [6] 0.002 | duvelisib 0.043 | gandotinib -0.14 | tozasertib 0.061 | [7] 0 | doramapimod 0.015

VPS39 (UniProt Q96JC1)
Sequence of UniProt Q96JC1 (Q96JC1 whole entry, looked up): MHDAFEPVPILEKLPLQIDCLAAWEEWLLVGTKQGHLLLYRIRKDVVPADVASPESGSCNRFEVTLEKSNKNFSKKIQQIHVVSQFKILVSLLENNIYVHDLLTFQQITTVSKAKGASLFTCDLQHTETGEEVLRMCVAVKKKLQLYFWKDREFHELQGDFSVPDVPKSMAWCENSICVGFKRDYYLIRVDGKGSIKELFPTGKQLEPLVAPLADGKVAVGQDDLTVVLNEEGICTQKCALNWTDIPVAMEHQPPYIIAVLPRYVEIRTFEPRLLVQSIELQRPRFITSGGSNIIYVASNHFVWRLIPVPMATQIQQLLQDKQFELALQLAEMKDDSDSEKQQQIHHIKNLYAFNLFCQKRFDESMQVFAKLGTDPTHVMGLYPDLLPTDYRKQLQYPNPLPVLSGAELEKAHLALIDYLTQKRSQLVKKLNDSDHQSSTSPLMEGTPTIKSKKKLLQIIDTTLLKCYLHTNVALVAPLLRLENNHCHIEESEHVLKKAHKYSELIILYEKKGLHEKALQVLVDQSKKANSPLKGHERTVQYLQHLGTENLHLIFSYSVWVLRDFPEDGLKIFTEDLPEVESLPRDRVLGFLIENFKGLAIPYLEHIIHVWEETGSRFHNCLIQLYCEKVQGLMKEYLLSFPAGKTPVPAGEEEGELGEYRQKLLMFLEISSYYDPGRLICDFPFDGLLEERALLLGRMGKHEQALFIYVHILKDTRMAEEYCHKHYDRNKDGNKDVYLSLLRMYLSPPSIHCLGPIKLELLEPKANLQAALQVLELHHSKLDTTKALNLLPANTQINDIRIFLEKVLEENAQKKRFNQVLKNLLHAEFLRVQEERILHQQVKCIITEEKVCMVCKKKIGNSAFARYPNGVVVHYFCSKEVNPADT
inactive: [1] -0.038 | filanesib -0.119 | zotarolimus 0.023 | idasanutlin -0.028 | alisertib -0.012 | [2] 0.021 | gefitinib 0.051 | [3] -0.059 | lapatinib -0.012 | pictilisib -0.035 | [4] -0.037 | [5] 0.026 | [6] 0.021 | duvelisib 0.011 | gandotinib -0.126 | tozasertib -0.033 | [7] 0.025 | doramapimod 0.008 | ispinesib -0.187
active: crizotinib -0.239
